The values below come from PubChem BioAssay (NCI).

The panel holds about 83,000 compounds, 20% with a hit somewhere; the sample as a whole holds those more often.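 Treatment: one concentration, 48 hours, 96-well format. Scoring: percent growth, with anything below 10 considered active.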 Unmarked numbers belong to inactive results. Active and inactive are the calls of the source.

For the assay, the system named is HL-60(TB) leukemia. Nature of the assay: NCI-60 one-dose screen, 48 h (100 = growth as untreated, 0 = no growth, -100 = all killed). The conditions noted are these: 10 µM unless noted.
For the molecule `CCOC(=O)C1=C(C)NC(C)=C(C(=O)OCC)C1(C)C`, the growth was 69.3%.

For the molecule `COc1cc(/C=C2\CCC/C(=C\c3cc(CN4CCCCC4)c(O)c(OC)c3)C2=O)cc(CN2CCCCC2)c1O`, the growth was 92.7%. The figure for `O=C(O)C1CCCCN1c1nc(Cl)nc(Cl)n1` (stereo not given) is 97.8%; for `N/C(=N\C(N)=N\c1nc2ccccc2s1)c1cccc(Cl)c1` it is 19.7%; for `COc1nc(Nc2cccc(C(F)(F)F)c2)nc(OC)n1` it is 92.7%. The result for `NC(N)=N/N=C/CO` reads 102%; that for `O=C1c2ccccc2C(=O)c2c1oc1ccc3ccccc3c21`, 100%.

With `COc1cc(C2CC(C3C(=O)N(C)C(=O)N(C)C3=O)=NN2C=O)cc(OC)c1OC` (stereo not given), the growth was 104%. `N#Cc1c(Nc2cccc(Cl)c2)sc(C(=O)c2cc3cc(Cl)ccc3o2)c1N`: the growth was 92.9%. Take `O=C(CCc1nnc2sc(-c3ccc(Cl)cc3Cl)nn12)c1nc2ncccc2[nH]1`: the growth was 3.13% (active). In the case of `O=C1C=CC(=O)c2c(O)c(CO)c(CO)c(O)c21`, the growth is 64.2%. The figure for `CC1(O)COCCCCOc2c(CN)cccc2NC(=O)c2nc(cnc2N)-c2ccc(cc2)S(=O)(=O)C(C)(C)C1` (stereo not given) is -54.7% (active). For `C[C@H]1[C@H](C)CC[C@]2(C(=O)N3CCN(C)CC3)CC[C@]3(C)C(=CC[C@@H]4[C@@]5(C)C/C(=C/c6cccnc6)C(=O)C(C)(C)[C@@H]5CC[C@]43C)[C@H]12`, the growth was -54.4% (active). As to `CCN1C(=O)N(CC)C2Nn3c(s/c(=C\c4ccc([N+](=O)[O-])cc4)c3=O)=NC21` (stereo not given), the growth is 87%.

As to `NS(=O)(=O)c1ccc(Nc2nc(O)c(/C=C3\C=Nc4ccccc43)s2)cc1`, the growth is 95.4%. Consider `CCCCCCCCCCCCCCCCCCOP(=O)(O)O`, for which the growth was 102%. The figure for `CC(O)(c1ccccc1)C(c1ccccc1)C1CCCCN1` (stereo not given) is 78.9%; for `O=C(NC1CCNCC1)c1[nH]ncc1NC(=O)c1c(Cl)cccc1Cl` it is -31.8% (active); for `CCOC(=O)c1sc2ccc(NCc3nc[nH]c3C)cc2c1NC(=O)c1cc(OC)c(OC)c(OC)c1` it is 5.99% (active). The figure for `O=C(NCCN1CCOCC1)c1cncnc1Nc1ccc2c(ccn2Cc2ccccn2)c1` is 99.7%; for `O=C(Nc1ccccc1)Nc1ccccc1CNc1nc(Nc2ccc(OCCN3CCCC3)cc2)ncc1Cl` it is -31.2% (active). The figure for `CCOc1ccccc1C(=O)OCC(=O)Nc1cccc(S(=O)(=O)N(C)C)c1` is 86.2%; for `COc1ccc(/C=C2\SC(=S)N(CCCN3CCOCC3)C2=O)c(OC)c1` it is 83.1%; for `C/C(=C\c1cc(Cl)ccc1OCC(=O)O)[N+](=O)[O-]` it is 52.5%.

On to `O=C(/C=C/c1ccccc1)c1ccc(O)c(CN2CCN(c3cc4c(cc3F)c(=O)c(C(=O)O)cn4C3CC3)CC2)c1`, for which the growth was -6% (active). Consider `Cc1ccccc1SSc1ccccc1C`, for which the growth is 99.6%. Take `COc1ccc(NC(=O)c2sc3nc(C)c(C(=O)/C=C/c4ccccc4)cc3c2N)cc1`: the growth was 24.2%. The result for `COc1ccccc1C(=O)Nc1cccc(NC(=O)c2ccoc2C)c1` reads -18.3% (active); that for `CC(=O)O[C@@H]1/C=C/C(=O)N[C@@H](C)CCC/C=C/[C@@H]2CCC[C@H]21`, 99.8%; that for `CC1(c2ccccc2)CO1` (stereo not given), 105%.

Regarding `O=C(Nc1nc2ccc(F)cc2s1)c1cccnc1Nc1ccc(Cl)cc1Cl`, the growth is 26.5%. The result for `O=C(/C=C/c1sc(Cl)nc1Cl)c1ccc(Br)cc1` reads 71.4%; that for `Cc1cc(N/C=c2\sc3ncnn3c2=O)no1`, 111%; that for `O=C1NC(=O)C(Cn2cnc3ccccc32)N1` (stereo not given), 95.8%.

For `CC(Cc1cccc(C(F)(F)F)c1)NCCOC(=O)c1ccccc1` (stereo not given), the growth is 102%. Regarding `Cc1nc2ccccc2n1-c1ncnc2c1CC(C)c1ccccc1N2C` (stereo not given), the growth was 83.8%. With `CCO/C=N/C1=C(C#N)C(c2ccc(F)cc2)c2sc3c(F)cccc3c2O1` (stereo not given), the growth was 6.35% (active). The figure for `O=C(Nc1nc2ccc(C(F)(F)F)cc2s1)c1cc(Cl)ccc1O` is -54.4% (active). As to `COc1ccc2c(c1)C(C)Cc1c(ncnc1-n1cnc3cc(C)ccc31)N2C` (stereo not given), the growth was -25.8% (active).

Take `CCOC(=O)c1cn2ncnc(Oc3ccc(NC(=O)NCCN(C)C)c(Cl)c3)c2c1C`: the growth was 98.6%.
